Measurements from PubChem BioAssay.
Activity calls are given as the source filed them.

Legend:
[1] = test system: Plasmodium falciparum Sir2 (PF13_0152, Sir2A); test: Plasmodium falciparum Sir2A binding compounds – biochemical, small-molecule microarray, 635 nm fluorescence, primary screen (AID 1098); settings: fluorescence 635 nm, higher = more signal;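 also: score merges spot fluorescence intensity with its signal-to-noise ratio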
[2] = probe aDKK1 binding to arrayed compounds – biochemical, biotinylated probe, 635/667 nm fluorescence, primary screen (AID 1099); settings: small-molecule microarray, higher = more signal;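 also: score merges 667nm spot fluorescence with signal to noise across triplicate slides; reference of the scale not given here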
[3] = probe aCHRDL2 binding to arrayed compounds – biochemical, biotinylated probe, 635/667 nm fluorescence, primary screen (AID 1100); settings: small-molecule microarray, higher = more signal
[4] = change in splice reporter luminescence, either direction, cell-based, HEK293, spliceosome inhibition project, primary screen (AID 1101); settings: HEK293 splicing luciferase reporter, 24 h, higher = more signal, called active from +8 up or from −8 down;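 also: HEK293 cells carrying a splicing-competent luciferase reporter gene; test concentration not given here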
[5] = target: Fibroblast growth factor 10 (Homo sapiens) (UniProt O15520); test: compounds binding fibroblast growth factor 10 – biochemical, small-molecule microarray, 635 nm fluorescence, primary screen (AID 1102); settings: FGF10 binding, fluorescence 635 nm, higher = more signal
[6] = test system: glycogen synthase kinase-3 (GSK3A per assay name; protocol says GSK3B); test: compounds binding glycogen synthase kinase-3 – biochemical, small-molecule microarray, 635 nm fluorescence, GSK3A, primary screen (AID 1103); settings: fluorescence 635 nm, higher = more signal; also: the record names both GSK3A and GSK3B
[7] = target: Epidermal growth factor receptor (Homo sapiens) (UniProt P00533); test: compounds binding epidermal growth factor receptor – biochemical, small-molecule microarray, 635 nm fluorescence, primary screen (AID 1104); settings: EGFR binding, higher = more signal;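 also: score merges 667 nm emission intensity with spot signal to noise over triplicate slides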
[8] = target: Follistatin-related protein 3 (Homo sapiens) (UniProt O95633); test: compounds binding follistatin-related protein 3 – biochemical, small-molecule microarray, 635 nm fluorescence, primary screen (AID 1105); settings: FSTL3 binding, higher = more signal;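 also: score merges emission near 667 nm and signal to noise per printed spot across three slides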
[9] = target: Dickkopf-related protein 1 (Homo sapiens) (UniProt O94907); test: small molecules binding DKK1 protein – biochemical, small-molecule microarray, 635 nm fluorescence scan, primary screen (AID 1106); settings: higher = more signal;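 also: score merges emission near 667 nm with signal to noise over three replicate slides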
[10] = test system: Inhibin beta A chain (activin A); test: small molecules binding activin A – biochemical, small-molecule microarray, 635 nm fluorescence scan, primary screen (AID 1107); settings: INHBA, higher = more signal;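 also: mouse activin A protein probed at 4.33 µg/mL on printed slides; score merges bound-protein fluorescence near 667 nm with spot signal-to-noise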

Follistatin-related protein 3 (Homo sapiens), sequence (O95633 whole entry, looked up): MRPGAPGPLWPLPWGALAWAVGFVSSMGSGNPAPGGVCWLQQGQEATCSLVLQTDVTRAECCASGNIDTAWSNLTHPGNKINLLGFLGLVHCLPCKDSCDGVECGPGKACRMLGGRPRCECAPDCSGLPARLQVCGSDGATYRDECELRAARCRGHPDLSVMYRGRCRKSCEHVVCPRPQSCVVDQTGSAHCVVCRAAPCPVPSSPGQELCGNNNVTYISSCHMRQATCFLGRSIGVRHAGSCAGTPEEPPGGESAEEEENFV
Epidermal growth factor receptor (Homo sapiens), sequence (P00533 whole entry, looked up): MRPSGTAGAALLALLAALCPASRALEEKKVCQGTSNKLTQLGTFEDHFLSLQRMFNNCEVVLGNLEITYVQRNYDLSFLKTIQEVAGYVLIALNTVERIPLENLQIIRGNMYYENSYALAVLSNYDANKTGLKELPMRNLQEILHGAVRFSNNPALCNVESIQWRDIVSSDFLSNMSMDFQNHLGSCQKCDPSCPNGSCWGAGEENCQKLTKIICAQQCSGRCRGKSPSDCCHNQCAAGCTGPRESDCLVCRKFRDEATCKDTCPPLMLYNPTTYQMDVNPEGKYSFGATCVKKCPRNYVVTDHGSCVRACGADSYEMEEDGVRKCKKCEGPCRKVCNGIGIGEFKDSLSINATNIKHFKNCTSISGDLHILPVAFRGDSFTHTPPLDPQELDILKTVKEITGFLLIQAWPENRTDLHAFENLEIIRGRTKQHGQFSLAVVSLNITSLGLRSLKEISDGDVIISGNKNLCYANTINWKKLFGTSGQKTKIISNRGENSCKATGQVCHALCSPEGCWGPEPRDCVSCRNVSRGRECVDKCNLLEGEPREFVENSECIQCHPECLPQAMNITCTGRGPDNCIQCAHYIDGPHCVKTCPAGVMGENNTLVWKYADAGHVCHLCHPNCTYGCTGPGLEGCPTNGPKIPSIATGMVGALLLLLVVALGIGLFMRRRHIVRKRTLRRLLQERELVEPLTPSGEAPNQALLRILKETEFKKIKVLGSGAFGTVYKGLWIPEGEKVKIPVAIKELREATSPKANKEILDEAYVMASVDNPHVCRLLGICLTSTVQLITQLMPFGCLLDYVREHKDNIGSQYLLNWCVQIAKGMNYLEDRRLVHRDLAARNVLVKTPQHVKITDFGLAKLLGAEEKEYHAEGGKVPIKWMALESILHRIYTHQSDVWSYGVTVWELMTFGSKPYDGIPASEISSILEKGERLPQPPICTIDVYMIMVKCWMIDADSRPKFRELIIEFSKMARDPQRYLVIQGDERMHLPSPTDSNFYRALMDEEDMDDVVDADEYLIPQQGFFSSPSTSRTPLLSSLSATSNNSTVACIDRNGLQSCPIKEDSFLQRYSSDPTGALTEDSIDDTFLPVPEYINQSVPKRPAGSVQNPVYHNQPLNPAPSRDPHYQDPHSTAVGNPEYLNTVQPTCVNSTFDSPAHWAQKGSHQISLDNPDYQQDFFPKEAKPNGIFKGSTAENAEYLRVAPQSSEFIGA
Fibroblast growth factor 10 (Homo sapiens), sequence (O15520 whole entry, looked up): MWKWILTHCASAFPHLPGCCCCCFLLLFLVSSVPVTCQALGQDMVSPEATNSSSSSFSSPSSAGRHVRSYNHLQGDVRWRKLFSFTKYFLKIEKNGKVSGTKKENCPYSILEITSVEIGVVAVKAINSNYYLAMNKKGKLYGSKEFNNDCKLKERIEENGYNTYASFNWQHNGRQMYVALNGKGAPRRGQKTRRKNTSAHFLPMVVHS
Dickkopf-related protein 1 (Homo sapiens), sequence (O94907 whole entry, looked up): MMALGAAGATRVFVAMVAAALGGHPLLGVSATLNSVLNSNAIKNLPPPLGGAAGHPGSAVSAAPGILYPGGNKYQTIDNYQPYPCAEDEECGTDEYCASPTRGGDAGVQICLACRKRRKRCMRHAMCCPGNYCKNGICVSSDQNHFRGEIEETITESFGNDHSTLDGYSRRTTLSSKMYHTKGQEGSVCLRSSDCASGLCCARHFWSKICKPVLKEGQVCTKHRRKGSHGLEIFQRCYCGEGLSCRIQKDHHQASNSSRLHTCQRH

| Structure (SMILES) | composite z-score [1] | composite z-score [2] | composite z-score [3] | z-score [4] | composite z-score [5] | composite z-score [6] | composite z-score [7] | composite z-score [8] | composite z-score [9] | composite z-score [10] |
| --- | --- | --- | --- | --- | --- | --- | --- | --- | --- | --- |
| Cc1c(NC(=O)/C(C#N)=C/C=C/c2ccc([N+](=O)[O-])cc2)c(=O)n(-c2ccccc2)n1C | 1.18 | 1.24 | 0.761 | 0.652 (inactive) | 1.19 | 1.15 | 0.404 | 1.21 | 0.534 | 0.256 |
| C=CCOC(=O)[C@@H]1[C@H]2C(=O)O[C@H](c3ccccc3)[C@H](c3ccccc3)N2[C@H](c2ccc(OCCOC(=O)[C@H]3C[C@H]4C(=O)N[C@@H](CCCCN(C)C)C(=O)N4[C@H]3c3cccc(OCCO)c3)cc2)[C@@]12C(=O)Nc1ccccc12 | 0.938 | 0.342 | 0.707 | 0.0554 (inactive) | -0.515 | 0.602 | -0.632 | -0.335 | -0.679 | 0.0981 |
| CCCCCCCCCCC(O)C1C=CC2C(=O)N(C)C(=O)C2N1Nc1ccccc1 (stereo not given) | -1.02 | -0.0132 | 0.937 | 0.953 (inactive) | -1.09 | -1.09 | -1.33 | -1.54 | -1.22 | 1.17 |
| C=CC[C@H](O)c1ccc(O)c(F)c1 | 0.399 | -0.727 | 0.328 | -0.339 (inactive) | -0.809 | -1.13 | -1.23 | -0.418 | -1.97 | -2.89 |
| CCCN1C(=O)[C@@]2(c3ccc([N+](=O)[O-])cc3)CC(=O)N(C3CCCCC3)[C@@H]2c2ccc(CO)cc21 | 0.219 | 0.27 | -0.12 | -0.237 (inactive) | 0.453 | 0.478 | 0.121 | 0.41 | 1.2 | 0.898 |
| CCCCN1CC=CC23O[C@@H]4/C=C\CCCOC(=O)C4[C@H]2C(=O)N(CCCCCCO)[C@@H]3C1=O (stereo not given in full) | 0.502 | -0.196 | 0.663 | -1.09 (inactive) | -0.764 | -0.755 | -1.08 | -0.451 | -1.75 | 0.627 |
| C[C@]1(C(=O)NCC(F)(F)F)c2ccccc2C(=O)N(Cc2cc(C(F)(F)F)cc(C(F)(F)F)c2)[C@H]1c1ccc(CO)cc1 | 0.786 | 0.338 | 0.543 | 0.272 (inactive) | -0.2 | -0.447 | -0.654 | -0.695 | -0.399 | -0.497 |
| C=C(COC)C(=O)CC[C@H](OC(C)=O)c1ccccc1OCCO | 0.858 | -0.348 | 0.151 | -0.0648 (inactive) | 1.5 | -0.41 | -0.567 | -0.262 | 0.0024 | 1.13 |
| C=C(C(=O)CC[C@@H](OC(=O)c1ccccc1-c1ccccc1C(=O)O)c1ccc(OCCO)cc1)C(C)C | 0.994 | -0.0581 | -0.375 | 0.379 (inactive) | 1.22 | 0.674 | 0.267 | 1.08 | 0.776 | 0.768 |
| O=C1C2C=CC(C(O)C3CCCCC3)N(Nc3ccccc3F)C2C(=O)N1c1ccccc1 (stereo not given) | 1.12 | 1.15 | 0.95 | -0.505 (inactive) | 0.873 | 1.29 | 0.157 | 1.08 | -0.498 | 1.1 |
| CC(C)(C)OC(=O)CC[C@@]1(C(=O)N2CCOCC2)N=C(c2ccc(OCCCO)cc2)O[C@@H]1c1ccccc1CN=[N+]=[N-] | 1.23 | 0.956 | 1.15 | 0.178 (inactive) | 1.28 | 0.818 | 0.234 | 0.488 | -0.0447 | 1.01 |
| COc1ccc(C(=O)Nc2ccc(CN3C(=O)[C@@]4(O[C@@H](CC(=O)N(CCO)Cc5ccccc5)[C@H]([Si](C)(C)c5ccc(OC)cc5)[C@H]4C)c4ccccc43)cc2)cc1 | 0.901 | -0.0966 | -0.351 | -1.78 (inactive) | 0.201 | -0.185 | 0.7 | 0.335 | 0.502 | 0.432 |
| CC[C@H]1C2=C3C(CC[C@H]4C(OCc5ccc(F)cc5C(F)(F)F)OC[C@](C)([C@@H]34)N(C(=O)OC(C)(C)C)C2)C(COC(C)=O)C1COC(C)=O (stereo not given in full) | 0.386 | 0.62 | 0.971 | -0.695 (inactive) | 0.402 | 0.665 | -0.379 | 0.418 | -0.583 | 0.691 |
| COC(=O)C(CC#Cc1ccc2c(c1)[C@]1(C(=O)N2)[C@H](C(=O)NC[C@H](O)c2ccccc2)[C@H]2C(=O)O[C@H](c3ccccc3)[C@H](c3ccccc3)N2[C@@H]1c1ccc(O)cc1)C(=O)OC | 0.535 | -0.107 | 0.369 | 0.266 (inactive) | 0.243 | -0.857 | 0.221 | -0.0104 | -0.293 | -0.137 |
| O=C1N(Cc2ccccc2)Cc2ccccc2C[C@@]12COC(c1ccc(OCCCO)cc1)=N2 | 0.631 | 1.02 | 1.27 | 6.28 (inactive) | 0.334 | 1.27 | -0.622 | 0.288 | 0.306 | 1.4 |
| [N-]=[N+]=NCc1ccccc1[C@H]1OC(c2ccc(OCCCO)cc2)=N[C@@]1(Cc1ccccc1N=[N+]=[N-])C(N)=O | 1 | 0.853 | 0.879 | -0.146 (inactive) | 1.3 | 1.29 | 0.32 | 0.828 | 0.28 | 1.02 |

| Structure (SMILES) | composite z-score [1] | composite z-score [2] | composite z-score [3] | z-score [4] | composite z-score [5] | composite z-score [6] | composite z-score [7] | composite z-score [8] | composite z-score [9] | composite z-score [10] |
| --- | --- | --- | --- | --- | --- | --- | --- | --- | --- | --- |
| Cc1ccc(S[C@]2(C(=O)NC3CC3)CC(=O)N(C3Cc4ccccc4C3)[C@@H]2c2ccc(CO)cc2I)cc1 | 0.911 | 0.379 | 0.524 | -1.38 (inactive) | -0.745 | -0.641 | -1.62 | -1.11 | -0.826 | 0.771 |
| COc1ccc(CCNC(=O)[C@@H]2c3ccccc3C(=O)N(C(C)C)[C@H]2c2ccc(CO)cc2)cc1 | 0.37 | 0.316 | 0.684 | 0.109 (inactive) | -1.05 | -0.848 | -0.736 | -0.715 | -0.995 | -0.158 |
| O=C1O[C@@H](c2ccccc2)[C@@H](c2ccccc2)N2[C@@H](c3ccc(OCCO)cc3)[C@]3(C(=O)Nc4ccc(C#CC5=CCCCC5)cc43)[C@@H](C(=O)Nc3nc4ccccc4s3)[C@H]12 | 1.63 | -0.127 | -1.13 | -0.61 (inactive) | 1.01 | 0.489 | 0.554 | 0.0685 | -0.188 | -0.289 |
| C=C(C(=O)CC[C@@H](OC(=O)c1cccnc1)c1cccc(OCCO)c1)C(C)C | 1.32 | 0.28 | 0.0064 | 3.07 (inactive) | 0.959 | -0.521 | 0.111 | 0.343 | 0.109 | 0.867 |
| COC(=O)C(CC#Cc1ccc2c(c1)[C@]1(C(=O)N2)[C@H](c2ccc(OCCO)cc2)N2[C@H](c3ccccc3)[C@H](c3ccccc3)OC(=O)[C@H]2[C@@H]1C(N)=O)C(=O)OC | 1.01 | -0.201 | 0.669 | 0.373 (inactive) | -0.122 | -0.0277 | -0.69 | 0.025 | -0.531 | 0.161 |
| COC(=O)[C@@]1(Cc2ccccc2)[C@H]2c3cc(C(=O)N(C)C)n(Cc4ccc(Cl)c(C(F)(F)F)c4)c3C[C@H]2CN1C(=O)c1ccccc1 | 0.685 | 0.841 | 1.02 | -1.45 (inactive) | 1.37 | 1.31 | 0.603 | 1.45 | 0.283 | 1.29 |
| COCCCNC(=O)[C@]1(Cc2ccccc2CN=[N+]=[N-])N=C(c2ccc(OCCCO)cc2)O[C@@H]1c1ccccc1N=[N+]=[N-] | 0.427 | 1.36 | 1.38 | -0.486 (inactive) | 0.575 | 0.672 | 0.003 | 0.205 | 0.0122 | 1.4 |
| CO[C@H]1O[C@H](CO)[C@@H](OC(=O)Nc2ccccc2)[C@@H]2OC(=O)[C@@H](Cc3ccccc3)C/C=C/C[C@H](Cc3ccccc3)C(=O)O[C@@H]12 | 1.46 | -0.172 | -0.0203 | 0.0457 (inactive) | 0.73 | 0.107 | -0.191 | 0.094 | 0.206 | 0.983 |
| C=CCOC(=O)[C@H]1[C@@H]2C(=O)O[C@@H](c3ccccc3)[C@@H](c3ccccc3)N2[C@@H](c2ccc(OCCOC(=O)[C@@H]3C[C@@H]4C(=O)N[C@@H](Cc5ccccc5)C(=O)N4[C@@H]3c3ccc(O)cc3)cc2)[C@]12C(=O)Nc1ccc(I)cc12 | 1.5 | -0.188 | -0.381 | -0.461 (inactive) | 1.31 | 0.606 | 0.654 | 1.24 | 0.825 | 0.684 |
| CN(C)CCCCCCNC(=O)[C@@H]1C[C@@H]2C(=O)N[C@@H](CCCC[N+](C)(C)C)C(=O)N2[C@@H]1c1cccc(OCCO)c1 | 0.512 | 0.116 | 0.474 | -1.52 (inactive) | -1.11 | 0.218 | -0.962 | -0.714 | -0.377 | -0.246 |
| CN1C(=O)C2C=CC(C(O)COCc3ccccc3)N(Nc3ccc([N+](=O)[O-])cc3[N+](=O)[O-])C2C1=O (stereo not given) | 0.111 | 0.753 | 0.888 | 0.806 (inactive) | -0.0198 | -0.443 | -1.04 | -0.381 | -0.82 | 1.13 |
| COCCOC(=O)N1C(=O)[C@@]2(c3cc(C#CCC(C(=O)OC)C(=O)OC)ccc31)[C@H](C(=O)N1CCc3cc(OC)c(OC)cc3C1)[C@H]1C(=O)O[C@H](c3ccccc3)[C@H](c3ccccc3)N1[C@@H]2c1ccccc1OCCO | 0.496 | -0.381 | -0.162 | -0.606 (inactive) | 1.18 | 1.31 | 1.01 | 1.38 | 1.19 | 1.02 |
| CCCC=C(CCC)[C@@H](NC(=O)c1ccc(C(=O)OC)cc1)c1ccc(C(=O)OC)cc1 | -0.427 | 0.816 | 0.48 | -1.32 (inactive) | -0.363 | -0.197 | -0.195 | -0.0762 | -0.158 | 0.804 |
| CCCCC=C[C@@H](NC(=O)C(C)(C)C)c1ccccc1 | 0.641 | 0.715 | 0.609 | 0.41 (inactive) | 0.548 | 1.25 | 0.357 | 0.508 | 0.15 | 0.173 |
| COCCOC(=O)N1C(=O)[C@@]2(c3cc(C#CC4=CCCCC4)ccc31)[C@H](C(=O)N1CCCCCCC1)[C@H]1C(=O)O[C@H](c3ccccc3)[C@H](c3ccccc3)N1[C@@H]2c1ccccc1OCCO | 1.33 | 0.854 | 1.14 | -1.09 (inactive) | 0.536 | 1.3 | 0.846 | 1.44 | 0.865 | 1.75 |
